# In all, about 38,000 compounds went through this assay and about 1,200 (3.2%) showed an effect of 50% or more. The median lay at about -58%. The sample as a whole holds a higher share of strong results than the screen did.
# Test system: Plasmodium falciparum
# Assay: Calibr Malaria Delayed Death Assay SOP
# Assay type: functional, organism-based
# Parameters: scale not given: in the data most compounds retested in dose-response had high values
# Details: concentration 4.99e-06 (unit not given; other assays of the set use mol/L)
row,SMILES,Percent Effect [%]
1,Cc1ccc(C(=O)N2CC[C@@]3(O)CCCC[C@H]3C2)cc1,-98.64
2,CO[C@@H]1CCN(Cc2cccc(C)n2)[C@@H]2CN(Cc3ccncc3)C[C@@H]21.O=C(O)C(F)(F)F.O=C(O)C(F)(F)F.O=C(O)C(F)(F)F.O=C(O)C(F)(F)F,30.62
3,CC(C)=CCN1CCN(Cc2cccc(C)n2)CC1CCO (stereo not given),-53.69
4,COc1cccc(CN(C)Cc2ccccc2C#N)c1OC,-10.45
5,CN1CCN(Cc2ccccc2Oc2nccc3occc23)CC1,77.3
6,CC(C)N(CC(N)=O)C(=O)c1cnc(-c2ccc3c(c2)OCO3)s1,-184.6
7,Cc1ccc2c(c1)C(N(C)C)CC21CCN(CCO)CC1.O=C(O)C(F)(F)F.O=C(O)C(F)(F)F (stereo not given),74.01
8,COc1ccc(OC)c(CN2CCC(c3cc(O)nc(C)n3)C2)c1 (stereo not given),-6.514
9,O=C(O)C(F)(F)F.OCCN1CCC(F)(F)C2(CCN(c3cnccn3)C2)C1 (stereo not given),-58.35
10,COc1ccc(C2CCN(Cc3cscn3)CC2)cc1,-93.29
11,OCCNc1nc(NCc2cccnc2)nc2nccnc12,-78.22
12,N#CCCN(CCN1CCOCC1)Cc1ccc(F)c(Br)c1,50.69
13,O=C(c1ccccc1)N1CC[C@H]2C[C@H](c3nnc(C4CC4)o3)O[C@@H]2C1,-87.6
14,CN(CC1(CO)CCCC1)C(=O)c1cc(COc2ccccc2F)[nH]n1,-12.3
15,CSCc1cc(F)ccc1CNCc1cccnc1,1.167
16,Cn1cc(CN2CCCC3(COCCN(c4cccnc4)C3)C2)cn1.O=C(O)C(F)(F)F.O=C(O)C(F)(F)F (stereo not given),-73.12
17,CC(=O)N1CCCN(Cc2ccon2)c2ccccc21,-25.97
18,CC(C)[C@H](N)C(=O)N1CCSc2ccccc2C1.Cl,73.25
19,Cn1cc(CC(=O)N2CCC(Nc3cccnn3)CC2)c2ccccc21,-27.56
20,CNC(=O)Cc1noc(Cc2cccc(Cl)c2)n1,-69.96
21,CC(=O)c1ccc(-n2c(C)cn(CCS(C)(=O)=O)c2=O)cc1,3.074
22,c1[nH]c(CC2CCCC2)nc1CN1CCCC2(CCOC2)C1 (stereo not given),81.53
23,Cn1ccc2ccc(C(=O)N3CCN(C(=O)OC(C)(C)C)CC3)cc21,4.042

row,SMILES,Percent Effect [%]
1,COc1cc(N2C[C@H](C(=O)N3CCCC3)[C@@H]3CCO[C@@H]3C2)ncn1,-18.3
2,Cc1csc(CNC(=O)N2CCN(Cc3ccco3)CC2)n1,-96.64
3,O=C(CCc1ccccc1)N1CCCCC1Cn1cccn1 (stereo not given),-77.88
4,N#Cc1cc(C#N)c(SCC(=O)Nc2ccc(F)cc2)nc1N,66.77
5,CN(Cc1ccccc1OC(F)(F)F)C(=O)C1CC1,-112.4
6,CCCSCC(=O)N1CCCC(CO)(CCC)C1 (stereo not given),-200.5
7,O=C(C1CC1)N1CCC(C(=O)N2CCC(c3ccc(F)cc3)C2)CC1 (stereo not given),-98.79
8,COc1ccc(-c2cc(C3CCN(C(C)=O)CC3)ccn2)cc1,-100.7
9,COc1ccc(C)cc1CC(=O)N1CC[C@@]2(CCCO2)[C@@H](O)C1,-95.97
10,CCS(=O)(=O)N1CCC2(CCN(Cc3nccs3)CC2)CC1.O=C(O)C(F)(F)F,-47.71
11,O=C(C1CCOC1)N1C[C@H]2CN(Cc3cccnc3)C(=O)[C@H]2C1.O=C(O)C(F)(F)F (stereo not given in full),-57.45
12,COc1ccc(C)cc1CC(=O)NC1(C#N)CCOCC1,-117.4
13,CCOC(=O)C(C)NC(=O)N1CCN(c2nc3ccccc3n2C)CC1 (stereo not given),-114
14,CC(O)CN1CCC(CNCc2cccc(C(N)=O)c2)CC1 (stereo not given),-77.28
15,CCC(NCc1ccccc1Cl)c1ccccc1OCC(=O)NC (stereo not given),73.2
16,CN(Cc1ccco1)C[C@H]1OC[C@@H]2CCN(Cc3nccs3)C[C@@H]21,9.527
17,CC(C)n1ccnc1CN1CCOC(CCc2ccccc2)C1 (stereo not given),7.997
18,Cc1cnn(C2CN(CC(=O)NCCc3cccs3)C2)c1,-35.32
19,CN1CCN(C[C@@H]2CN(C(=O)NCC3CCCCC3)C[C@@H]2CO)CC1,-32.18
20,Cc1ccc(CN2CCCC3(CCN(Cc4ccc(C)o4)C3)C2)o1 (stereo not given),14.98
21,CCS(=O)(=O)N1CCc2ccc(NC(=O)Nc3cccc(C)c3)cc21,-42.73
22,Cc1ccc2[nH]c(-c3cn(C4CCNCC4)nn3)nc2c1C,85.1
23,O=C(N[C@@H]1CN(Cc2cccc(F)c2)C[C@H]1O)c1cscn1,-187.1

row,SMILES,Percent Effect [%]
1,COCCCn1c(CN2CCCCO2)cnc1S(=O)(=O)C1CCCC1,-131.1
2,Cc1cc2nc(-c3cn(C4CCNCC4)nn3)[nH]c2cc1C,87.17
3,O=C(O)C(F)(F)F.O=C(c1cccs1)N1CC[C@@H]2CN(C3CCOCC3)CCO[C@@H]2C1,-28.53
4,Cn1cc(CN2CC3(CCN(Cc4ccsc4)C3)C2)cn1,-1.772
5,O=C(O)c1coc(COc2cccc3cnccc23)n1,-75.43
6,O=C1N(Cc2cccc(F)c2F)CCCC1(O)CNCc1ccccn1 (stereo not given),0.3162
7,CC(=O)Nc1ccc(-c2ccccc2CCN)cc1,-117.7
8,O=C(NC1CCN(CC2CCCC2)C1)N1CCC(OCC2CC2)CC1 (stereo not given),63.12
9,CN(C)CCN1C[C@@H]2CN(c3ccccc3)C[C@@H]2C1=O.O=C(O)C(F)(F)F,-48.1
10,O=C(O)C(F)(F)F.O=C(O)C(F)(F)F.c1nc(CNC2CCOCC2)c2n1CCCN(CC1CC1)C2,-115.6
11,COc1ccc(Cl)cc1CN(C)C(=O)CN1C(=O)OC[C@@H]1C(C)C,-43.68
12,Cc1nc2cc(NCc3cnn(C)c3)ccc2n1C,-142.2
13,O=C1COC2(CCN(C(=O)[C@H]3CCCO3)CC2)CN1Cc1ccccn1,-79.26
14,COc1ccc(CN2CC(=O)N(c3ccc(C)cc3)CC2C)cc1O (stereo not given),-98.66
15,O=C(c1ccc(=O)[nH]c1)N1CCCC1c1nc2cc(F)ccc2[nH]1 (stereo not given),-157.5
16,CN1CCc2nc3c(c(N)c2C1)CCCN3C,-6.547
17,Cn1cnc(S(=O)(=O)N2CC3(CCN(c4ccccc4)C3)C2)c1.O=C(O)C(F)(F)F,1.109
18,O=C(c1coc(COc2cccc3cnccc23)n1)N1CCCCCC1,16.31
19,CO[C@H]1CCN(Cc2c(C)noc2C)[C@@H]2CN(Cc3cccnc3)C[C@H]12.O=C(O)C(F)(F)F.O=C(O)C(F)(F)F.O=C(O)C(F)(F)F,-19.09
20,CSCCC(CO)NC(=O)c1ccc2[nH]/c(=N\S(C)(=O)=O)sc2c1 (stereo not given),-143.2
21,CCN1CC2(CCN(C(=O)N(C)C)CC2)COc2ccccc2S1(=O)=O,-20.19
22,CN1CCO[C@@H]2CN(S(=O)(=O)c3ccccc3)C[C@@H]2C1.O=C(O)C(F)(F)F,-22.42
23,O=C(Nc1cccnc1)NC1CCN(c2ccccc2OC(F)F)C1 (stereo not given),16.84

row,SMILES,Percent Effect [%]
1,CCC1(CC)CC(=O)N(CC(O)c2cccc(F)c2)C1=O (stereo not given),-47.43
2,Cc1ccc(CN(CCN(C)C)C(=O)Nc2ccc(C)c(C#N)c2)s1,40.03
3,C[C@@H]1CN(C(=O)C2CCS(=O)(=O)CC2)CC[C@@]1(O)C1CCOCC1,70.51
4,Cc1cc(C(=O)N2CCn3cc(CN(C)C)nc3C2)no1,-39.89
5,CSCCC(Nc1nc(C)cc(C)n1)C(=O)NC(C)(C)CO (stereo not given),-11.3
6,Cc1ccccc1CN1CCC(CNC(=O)Cn2cncn2)CC1,1.836
7,Cc1occc1CNc1ncccc1S(N)(=O)=O,-160.3
8,CCc1nc(N2CCC3(CC2)OCCCC3O)ncc1C (stereo not given),-35.89
9,CCc1ccc2nc(NCC(O)CO)cc(C)c2c1 (stereo not given),-100
10,CSCCN1C(=O)CC(C)(c2ccc(Br)cc2)C1=O (stereo not given),-78.64
11,O=C(NCCn1ccnc1)c1ccn(-c2ccc(F)cc2)n1,-157.5
12,O=C(NCCCN1CCCC1=O)c1nc(-c2ccc3cc[nH]c3c2)no1,-52.39
13,CN(C)C1(CNc2ncc(Br)cn2)CCOCC1,27.48
14,Cc1noc(C)c1CN1C[C@@H]2C[C@@H](C)O[C@@H]2C1.O=C(O)C(F)(F)F,-81.78
15,OC1(CNCc2cnc(N3CCOCC3)nc2)CCCCC1,-76.92
16,CCCN1CCC(NCc2ccncc2)CC1,-53.14
17,CCCn1ncc(-c2ccnc(NC3CC(C)(C)NC(C)(C)C3)n2)c1C,66.75
18,CCNC(=O)NC(=O)CNc1cccc(C(=O)c2ccccc2)c1,-85.13
19,CCOCCNCC1CCN(CCO)CC1,-86.72
20,CN(Cc1cnn(C)c1)C(=O)CCc1ccc2c(c1)OCO2,-45.89
21,Cc1ccc(CNC2CC3(CCN(CCO)CC3)c3ccccc32)s1.O=C(O)C(F)(F)F.O=C(O)C(F)(F)F (stereo not given),84.71
